# From PubChem BioAssay
# Calls of active or inactive are those of the source. Unless noted, no stated cut-off is given here; in the data, active means inhibition above about 80%; inactive means the rest.
# Tests used:
# [1] = growth inhibition, single agent or in combination, cell-based, chromothripsis tumors, cisplatin or BGB combos (AID 1671449); details: LFS_MB_P medulloblastoma cells;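 further: cells exposed for 96 hours; 0% = vehicle DMSO and 100% = killing by high DMSO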
# [2] = growth inhibition, single agent and combos, cell-based, chromothripsis tumors, cisplatin or BGB combos (AID 1671450); details: HDN33 neuroblastoma cells, stronger effect = higher value;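 further: cells exposed to compound for four days; 0% = vehicle DMSO and 100% = cell killing by high DMSO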
# [3] = growth inhibition, single agents and combos, ICB984, cell-based, cisplatin or BGB combos, synergistic combos for chromothripsis tumors (AID 1671451; call rule not given here;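 further: cells exposed for 96 hours before readout; 0% = vehicle DMSO and 100% = killing by high DMSO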); details: ICB984 medulloblastoma cells, drug combinations, stronger effect = higher value
# [4] = growth inhibition, single agents and combos, LFS_MB_1R, cell-based, cisplatin or BGB combos, synergistic combos for chromothripsis tumors (AID 1671452); details: LFS_MB_1R medulloblastoma cells, stronger effect = higher value;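 further: cells exposed for 96 hours before readout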
# [5] = growth inhibition, single agents and combos, HTB85, cell-based, BGB or cisplatin IC20 combos, synergistic combos for chromothripsis tumors (AID 1671453); details: HTB85 osteosarcoma cells, drug combinations, stronger effect = higher value;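 further: cells exposed for 96 hours before readout; 0% = vehicle DMSO and 100% = high DMSO killing control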
# [6] = growth inhibition, single agents and combos, CRL2098, cell-based, BGB or cisplatin IC20 combos, synergistic combos for chromothripsis tumors (AID 1671454); details: CRL2098 osteosarcoma cells, drug combinations, stronger effect = higher value;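 further: cells exposed for 96 h before readout; 0% = vehicle DMSO and 100% = killing by high DMSO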
# [7] = growth inhibition, single agents and combos, HD-MB03, cell-based, BGB or cisplatin IC20 combos, synergistic combos for chromothripsis tumors (AID 1671455; in the data active means inhibition above about 83%;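 further: 0% = vehicle DMSO and 100% = high DMSO as cytotoxic control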); details: HD-MB03 medulloblastoma cells, stronger effect = higher value
# [8] = growth inhibition, single agents and combos, UWB1.289, cell-based, BGB or cisplatin combos, synergistic combos for chromothripsis tumors (AID 1671456); details: UWB1.289 ovarian carcinoma cells, stronger effect = higher value;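 further: cells exposed to compound for four days; 0% = vehicle DMSO and 100% = killing by high DMSO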
# [9] = growth inhibition, single agents and combos, LFS_MB_2R, cell-based, cisplatin combos, synergistic combos for chromothripsis tumors (AID 1671457); details: LFS_MB_2R medulloblastoma cells, stronger effect = higher value;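 further: cells exposed to compound for four days before readout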
# [10] = growth inhibition, MDA-MB-436, cell-based, BGB or cisplatin combos, synergistic combos for chromothripsis tumors (AID 1671458; call rule not given here;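 further: cells exposed for 96 hours; 0% = vehicle DMSO and 100% = killing by high DMSO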); details: MDA-MB-436 breast carcinoma growth inhibition, drug combinations, stronger effect = higher value
# [11] = UWB1.289_BRCA1 ovarian cancer growth, cell-based, BGB or cisplatin combinations (AID 1671459); details: UWB1.289 BRCA1 ovarian carcinoma, drug combinations, stronger effect = higher value
# [12] = drug combination toxicity in non-malignant astrocytes – cell-based, BGB or cisplatin IC20 combos, cytotoxicity control for chromothriptic childhood tumor combination screen (AID 1671460); details: Human astrocytes, viability inhibition, drug combinations, at 0.5 µM, stronger effect = higher value;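 further: cells exposed to compounds for 96 hours before viability readout; 0% = vehicle and 100% = killing control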
# [13] = BT084 cell growth, single and combined drugs, ICGC_MB145, cisplatin and BGB IC40 combos (AID 1671461); details: BT084 medulloblastoma cells, drug combinations, stronger effect = higher value;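 further: cells exposed to drugs for 96 hours; 0% = vehicle DMSO and 100% = high DMSO full killing control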
# [14] = RCMB18 cell growth, single agent and combined, cisplatin and BGB IC40 combos (AID 1671462); details: RCMB18 medulloblastoma cells, stronger effect = higher value;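 further: cells exposed to compound for four days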
# [15] = CRL1545 cell growth, single agent and combined, cisplatin and BGB IC20 combos (AID 1671464); details: CRL1545 osteosarcoma cells, stronger effect = higher value;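 further: cells exposed to compound for 96 hours before readout; 0% = vehicle DMSO and 100% = high DMSO killing control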
# [16] = at 0.5 µM, stronger effect = higher value
# [17] = measured here: combination with BGB IC20, at 0.005 µM
# [18] = measured here: combination with BGB IC40, at 0.005 µM
# [19] = measured here: combination with BGB IC40, at 0.05 µM
# [20] = measured here: combination with cisplatin, at 0.5 µM, stronger effect = higher value
# [21] = measured here: combination with cisplatin, at 5 µM, stronger effect = higher value
# [22] = measured here: with BGB IC20 combination, at 0.5 µM
# [23] = measured here: with cisplatin IC20 combination, at 0.5 µM
# [24] = measured here: 5 uM single agent, at 5 µM
# [25] = measured here: combination with cisplatin, at 0.5 µM
# [26] = measured here: combination with cisplatin, at 5 µM
# [27] = measured here: with BGB IC20, at 0.5 µM
# [28] = measured here: with BGB IC20, at 5 µM
# [29] = measured here: with cisplatin IC20, at 0.5 µM
# [30] = measured here: with cisplatin IC20, at 5 µM
# [31] = measured here: combination with BGB at IC20, at 0.5 µM
# [32] = measured here: combination with cisplatin at IC20, at 0.5 µM
# [33] = measured here: combo with BGB at IC20, at 0.5 µM
# [34] = measured here: combo with cisplatin at IC20, at 0.5 µM
# [35] = measured here: inhibition with BGB combination, at 0.05 µM
# [36] = measured here: inhibition with cisplatin combination, at 0.05 µM
# [37] = measured here: BGB combination, at 0.5 µM
# [38] = measured here: BGB combination, at 5 µM
# [39] = measured here: cisplatin combination, at 0.5 µM
# [40] = measured here: cisplatin combination, at 5 µM
# [41] = BGB combination, concentration series, at 5 µM
# [42] = cisplatin combination, concentration series, at 5 µM
# [43] = measured here: combo with BGB IC20
# [44] = measured here: combo with cisplatin IC20
# [45] = cisplatin combination, at 0.5 µM
# [46] = measured here: BGB IC40 combination 0.05 uM, at 0.05 µM
# [47] = measured here: BGB IC40 combination, at 0.05 µM
smiles,measurement,setting,value
C[C@@H]1COCCN1c1cc(C2(S(C)(=O)=O)CC2)nc(-c2cccc3[nH]ccc23)n1,inhibition,[1]; [16],-25.8% (inactive)
same,inhibition,[1]; [17],7.6%
same,inhibition,[1]; [18],5.5%
same,inhibition,[1]; [19],-17.8%
same,inhibition,[1]; [20],-15.1%
same,inhibition,[1]; [21],49.8%
same,inhibition,"[2]; BGB combo, at 5 µM",86.9%
same,inhibition,[2]; at 0.5 µM,36.8% (inactive)
same,inhibition,"[2]; cisplatin combo, at 5 µM",93.4%
same,inhibition,[2]; [22],34.2%
same,inhibition,[2]; [23],50.8%
same,inhibition,"[2]; single agent, at 5 µM",94%
same,inhibition,"[3]; BGB IC20 combo, at 0.005 µM",23.5%
same,inhibition,"[3]; BGB IC40 combo, at 0.005 µM",27.9%
same,inhibition,"[3]; BGB IC40 combo, at 0.05 µM",49.2%
same,inhibition,[3]; at 0.5 µM,-13.7% (inactive)
same,inhibition,"[3]; cisplatin combo, at 0.05 µM",47.4%
same,inhibition,"[3]; cisplatin combo, at 0.5 µM",1.99%
same,inhibition,"[3]; cisplatin combo, at 5 µM",-26.9%
same,inhibition,[3]; [24],12.7%
same,inhibition,[4]; at 0.5 µM,10% (inactive)
same,inhibition,[4]; [19],-3.56%
same,inhibition,[4]; [25],20.8%
same,inhibition,[4]; [26],56.7%
same,inhibition,[5]; at 0.5 µM,20.9% (inactive)
same,inhibition,[5]; [27],21%
same,inhibition,[5]; [28],63.3%
same,inhibition,[5]; [29],29.2%
same,inhibition,[5]; [30],91.9%
same,inhibition,"[5]; single agent, at 5 µM",73.8%
same,inhibition,[6]; at 0.5 µM,20.1% (inactive)
same,inhibition,[6]; [31],11.9%
same,inhibition,[6]; [32],19.4%
same,inhibition,[7]; at 0.5 µM,38% (inactive)
same,inhibition,[7]; [33],11.4%
same,inhibition,[7]; [34],91.1%
same,inhibition,[8]; at 0.5 µM,63.9% (inactive)
same,inhibition,[8]; [35],6.56%
same,inhibition,[8]; [36],-6.75%
same,inhibition,[9]; at 0.5 µM,13.6% (inactive)
same,inhibition,[9]; [25],20.6%
same,inhibition,[9]; [26],51.4%
same,inhibition,[10]; at 0.5 µM,22.5% (inactive)
same,inhibition,[10]; [37],8.94%
same,inhibition,[10]; [38],45.1%
same,inhibition,[10]; [39],30.1%
same,inhibition,[10]; [40],85.8%
same,inhibition,[11]; [41],93.1%
same,inhibition,[11]; at 0.5 µM,65.4% (inactive)
same,inhibition,[11]; [42],117%
same,inhibition,[12],23.1% (inactive)
same,inhibition,[12]; [43],14.4%
same,inhibition,[12]; [44],30.8%
same,inhibition,[13]; at 0.5 µM,17% (inactive)
same,inhibition,[13]; [45],14.1%
same,inhibition,"[13]; cisplatin combination, at 5 µM",58%
same,inhibition,[13]; [46],-18.4%
same,inhibition,"[13]; single agent, at 5 µM",44.6%
same,inhibition,[14]; at 0.5 µM,25.2% (inactive)
same,inhibition,"[14]; cisplatin combo, at 5 µM",34.6%
same,inhibition,[14]; [47],-0.169%
same,inhibition,[14]; [25],44.8%
same,inhibition,"[14]; single agent, at 5 µM",51.4%
same,inhibition,[15]; at 0.5 µM,76.6% (inactive)
same,inhibition,[15]; [22],71%
same,inhibition,[15]; [23],79.1%
same,inhibition,"[15]; single agent, at 0.05 µM",21.8%
same,inhibition,"[15]; single agent, at 5 µM",97.9%
COc1nc(N)nc2c1ncn2[C@@H]1O[C@H](CO)[C@@H](O)[C@H]1O,inhibition,[1]; [16],4.72% (inactive)
same,inhibition,[1]; [17],15.5%
same,inhibition,[1]; [18],9.31%
same,inhibition,[1]; [19],-38.6%
same,inhibition,[1]; [20],58.9%
same,inhibition,[1]; [21],5.54%
same,inhibition,"[2]; BGB combo, at 5 µM",-39.7%
same,inhibition,[2]; at 0.5 µM,-10.9% (inactive)
same,inhibition,"[2]; cisplatin combo, at 5 µM",-30.3%
same,inhibition,[2]; [22],-0.293%
same,inhibition,[2]; [23],-13.5%
same,inhibition,"[2]; single agent, at 5 µM",-2.81%
same,inhibition,"[3]; BGB IC20 combo, at 0.005 µM",-28.6%
same,inhibition,"[3]; BGB IC40 combo, at 0.005 µM",-6.48%
same,inhibition,"[3]; BGB IC40 combo, at 0.05 µM",-21%
same,inhibition,[3]; at 0.5 µM,-21.1% (inactive)
same,inhibition,"[3]; cisplatin combo, at 0.05 µM",-25.3%
same,inhibition,"[3]; cisplatin combo, at 0.5 µM",-22.6%
same,inhibition,"[3]; cisplatin combo, at 5 µM",-28.5%
same,inhibition,[3]; [24],-19.6%
same,inhibition,[4]; at 0.5 µM,-13.7% (inactive)
same,inhibition,[4]; [19],-35.3%
same,inhibition,[4]; [25],-34.3%
same,inhibition,[4]; [26],-13.1%
same,inhibition,[5]; at 0.5 µM,-19.2% (inactive)
same,inhibition,[5]; [27],-19.6%
same,inhibition,[5]; [28],-25.8%
same,inhibition,[5]; [29],-42.1%
same,inhibition,[5]; [30],-37.2%
same,inhibition,"[5]; single agent, at 5 µM",-10.5%
same,inhibition,[6]; at 0.5 µM,-31.4% (inactive)
same,inhibition,[6]; [31],-18.4%
same,inhibition,[6]; [32],-84.8%
same,inhibition,[7]; at 0.5 µM,-9.1% (inactive)
same,inhibition,[7]; [33],-11%
same,inhibition,[7]; [34],-9.78%
same,inhibition,[8]; at 0.5 µM,-10.1% (inactive)
same,inhibition,[8]; [35],-8.96%
same,inhibition,[8]; [36],-25.3%
same,inhibition,[9]; at 0.5 µM,-9.84% (inactive)
same,inhibition,[9]; [25],-1.3%
same,inhibition,[9]; [26],9.04%
same,inhibition,[10]; at 0.5 µM,-1.85% (inactive)
same,inhibition,[10]; [37],1.63%
same,inhibition,[10]; [38],-10.7%
same,inhibition,[10]; [39],-1.11%
same,inhibition,[10]; [40],-9.18%
same,inhibition,[11]; [41],-2.42%
same,inhibition,[11]; at 0.5 µM,-5.52% (inactive)
same,inhibition,[11]; [42],1.78%
same,inhibition,[12],-6.61% (inactive)
same,inhibition,[12]; [43],-1.7%
same,inhibition,[12]; [44],-14.9%
same,inhibition,[13]; at 0.5 µM,7.93% (inactive)
same,inhibition,[13]; [45],-30.4%
same,inhibition,"[13]; cisplatin combination, at 5 µM",16.2%
same,inhibition,[13]; [46],42.2%
same,inhibition,"[13]; single agent, at 5 µM",-18%
same,inhibition,[14]; at 0.5 µM,-13.9% (inactive)
same,inhibition,"[14]; cisplatin combo, at 5 µM",-23.5%
same,inhibition,[14]; [47],-4.14%
same,inhibition,[14]; [25],-19%
same,inhibition,"[14]; single agent, at 5 µM",15.2%
same,inhibition,[15]; at 0.5 µM,-24.6% (inactive)
same,inhibition,[15]; [22],-20.2%
same,inhibition,[15]; [23],-28.8%
same,inhibition,"[15]; single agent, at 0.05 µM",-9.67%
same,inhibition,"[15]; single agent, at 5 µM",-66.7%
